In the library only some 5.7% were active in any assay of this set; here they are far more common.
hgDAF12 agonist: H. glycines DAF-12 receptor agonists, primary screen, cell-based, luminescence, HEK293, GAL4 fusion, UAS-luciferase; Nuclear hormone receptor DAF-12 (Heterodera glycines), GAL4 fusion; HEK293 GAL4-hgDAF12 UAS-luciferase reporter, agonist luminescence; normalized to butyrate control; activation, % at 6.8 µM; actives 1.8% (n = 370,000);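 active means activation above a cutoff set at the mean of all screened compounds plus 3 SD, cut at about 10% in these data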
DAX1 inh-1: DAX1 (NR0B1) inhibitors, primary screen, cell-based, HEK293, Gal4-DAX1, luciferase luminescence | HEK293 Gal4-DAX1 luciferase reporter | Nuclear receptor subfamily 0 group B member 1 (Homo sapiens), P51843 | actives 0.99% (n = 340,000) | inhibition, % at 6.75 µM | AID 504766, 2011;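 active means inhibition above the mean over all tested compounds plus 3 SD, cut at about 4.2% in these data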;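 further: inhibition shows as a rise in luminescence from relieved DAX1 repression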
Target sequence (P51843 207-470 limits assumed): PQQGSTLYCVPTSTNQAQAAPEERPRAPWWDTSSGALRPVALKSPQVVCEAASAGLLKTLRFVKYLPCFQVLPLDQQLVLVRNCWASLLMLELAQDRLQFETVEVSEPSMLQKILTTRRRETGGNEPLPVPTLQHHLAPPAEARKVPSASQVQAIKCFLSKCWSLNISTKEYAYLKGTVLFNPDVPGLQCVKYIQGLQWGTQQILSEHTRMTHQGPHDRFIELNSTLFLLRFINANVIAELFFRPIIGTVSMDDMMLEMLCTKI
ssDAF-12 act: S. stercoralis DAF-12 nuclear receptor activators, primary screen, cell-based, luminescence, HEK293, GRIP1 co-expression, lit1-tk-luc; actives 1% (n = 370,000); activation, % at 6.8 µM; Nuclear hormone receptor DAF-12 (Strongyloides stercoralis); AID 652126, 2013; HEK293 ssDAF-12/GRIP1 lit1-tk-luc reporter; % of 3 µM dafachronic acid response;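 active means activation above the mean over all tested compounds plus 3 SD, cut at about 0.9% in these data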
DAX1 inh-2: DAX1 (NR0B1) inhibitors on StAR promoter, primary screen, cell-based, luminescence, SF-1 (NR5A1), full-length DAX-1 | HEK293T StAR-luciferase reporter, SF-1/DAX-1 repression relief | inhibition, % at 6.8 µM | actives 1.1% (n = 370,000) | AID 652010, 2013;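 active means inhibition above the mean over all tested compounds plus 3 SD, cut at about 3.6% in these data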;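 further: higher inhibition means more luminescence from relief of DAX-1 repression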
AHR act: AHR activators, primary screen, cell-based, luminescence, luciferase reporter, human; AHR-responsive luciferase reporter cells; Aryl hydrocarbon receptor (Homo sapiens), P35869; actives 2.5% (n = 320,000); activation, % at 5 µM; AID 2796, 2010; in the data active means activation above about 47%
hcDAF-12 act: H. contortus DAF-12 nuclear receptor activators, primary screen, cell-based, luminescence, HEK293, lit1-tk-luc reporter; AID 652067, 2013; activation, % at 6.8 µM; actives 1.4% (n = 370,000); HEK293 hcDAF-12 lit1-tk-luc reporter; 0% DMSO, 100% Δ7-dafachronic acid;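 active means activation above the mean of all tested compounds plus 3 SD, cut at about 5.5% in these data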
Large screens that a line does not name were inactive.

CCCCn1c(N)c(N(Cc2ccccc2OC)C(=O)COc2ccccc2OC)c(=O)[nH]c1=O	none
COC(=O)c1cc(=O)n(Cc2ccc3c(c2)OCO3)c(=Nc2ccc(F)cc2)s1	none
O=C(CCS(=O)(=O)c1ccccc1)Nc1ncc([N+](=O)[O-])s1	none
Cc1cc(C)cc(N=c2c([N+](=O)[O-])nn(-c3cccc(Cl)c3)n2O)c1	AHR act 69
CC1CCc2c(sc(NC(=O)c3nc4ncccn4n3)c2C#N)C1 (configuration not stated)	DAX1 inh-1 4.4
Cc1sc(-c2ccncc2)nc1OC(=O)c1cc(Cl)cc(Cl)c1	none
O=S(=O)(Nc1nc(-c2ccccc2)cs1)c1cccc(C(F)(F)F)c1	none
O=C(CSc1nnc(-c2cccs2)n1-c1cccc(Cl)c1)c1cccc2c1OCCO2	DAX1 inh-1 6.1
CC[C@]12c3[nH]c4ccc(Cl)cc4c3CCN1C(=O)[C@@H](CC(=O)NC/C=C(\C)CCC=C(C)C)C[C@@H]2C(=O)N1CCN(C(=O)c2ccco2)CC1	ssDAF-12 act 2.1 (no result: AHR act)
CN(C(=O)CSC1=NCCS1)c1ccccc1	none
Cc1cc(C)cc(N(CC(=O)NC2CCCC2)S(=O)(=O)c2c(C)[nH]c(=O)[nH]c2=O)c1	none
S=C(NCc1ccccn1)NN=Cc1ccccn1	none (no result: AHR act)
COc1cc2c(cc1NC(=O)c1ccco1)CCCC2	hcDAF-12 act 5.7
CC(C)c1ccc(Nc2nnc(SCC(=O)NCC3CCCO3)s2)cc1 (configuration not stated)	hgDAF12 agonist 12
CCOC(=O)c1ccc2nc(C)c(C)nc2c1	hcDAF-12 act 5.6
CCOc1ccc(OCC)c(NC(=O)C2CCCN2S(=O)(=O)c2cccc3cccnc23)c1 (configuration not stated)	AHR act 47
O=C(N/N=C/C=C/c1ccccc1[N+](=O)[O-])c1cccnc1	AHR act 71.9
COC(=O)C1=C(Nc2ccccc2NC(=O)CCCC(=O)O)CSC1	none (no result: DAX1 inh-1)
COc1ccc(C(C)(C)C)cc1NC(=O)C1C2C=CC(C2)C1C(=O)O (configuration not stated)	none
OCCC1CN(Cc2cc(F)ccc2-n2cccn2)CCN1C1CCCC1 (configuration not stated)	ssDAF-12 act 1.7
Cc1oc2ccc(O)cc2c1C(=O)OC(C)C	none
COc1ccc(C(=O)N/N=C(\C)CC(=O)Nc2ccccn2)cc1OC	none
COc1ccccc1Nc1cc2cc(Br)ccc2c(=O)[nH]1	hcDAF-12 act 6.2
COC(=O)c1c(C(=O)OC)c(-c2ccc(OC)cc2)n2c1CCC2	none
O=C(Nc1cccc(C(F)(F)F)c1)c1cccnc1NCCc1ccccc1	none
CCOc1ccccc1NC(=O)c1csc(C)c1C	AHR act 71.0
Cc1[nH]n(-c2ccccc2)c(=O)c1C(c1cccc([N+](=O)[O-])c1)c1c(C)[nH]n(-c2ccccc2)c1=O	hcDAF-12 act 6.7
O=C(/C=C/NNC(=O)c1ccccc1)c1ccccc1	none
Cc1ccn2c(NCc3ccc4c(c3)OCO4)c(-c3ccc(O)cc3)nc2c1	AHR act 66
CCCOC(=O)C1=C(C)N(C)C(=O)NC1c1cc2c(cc1[N+](=O)[O-])OCO2 (configuration not stated)	AHR act 60
CCCCCNc1nc(-c2ccccc2)nc(-n2ccnc2)n1	none
c1ccc2sc(-c3ccc4c(c3)OCO4)nc2c1	AHR act 65 (no result: hgDAF12 agonist, ssDAF-12 act, DAX1 inh-2, hcDAF-12 act)
CCn1c(COc2cccc3cccnc23)nnc1SCC(=O)O	DAX1 inh-1 5.4
Cc1ccc(C(=O)Cn2nnc3ccccc32)cc1	hgDAF12 agonist 11
CCN1CCCC1CN(Cc1cc2ccc(C)cc2[nH]c1=O)C(=S)Nc1cccc(OC)c1 (configuration not stated)	AHR act 58.7
CCC(=O)Nc1ccc(S(=O)(=O)Nc2nccs2)cc1	DAX1 inh-1 4.3
Cn1c(SCc2ccccc2F)nc2ccccc2c1=O	none
CCc1ccc(/C=C2\SC(=S)N(CCCC(=O)Nc3ccc(C(=O)O)cc3)C2=O)cc1	hcDAF-12 act 6.0
CCC(C)COC(=O)c1ccc(C(=O)O)cc1 (configuration not stated)	none
Cc1ccccc1OCc1nc2ccccc2n1C	hgDAF12 agonist 11
CCOc1ccccc1NC(=O)COC(=O)c1ccc2ccccc2n1	none
COc1cccc(Nc2nc(C)nc3c2oc2ccccc23)c1	none
COc1cccc2cc3c(=O)n(-c4ccccc4)nc-3oc12	AHR act 49
CCN1CCN(c2nc(-c3cccnc3)nc3ccccc23)CC1	hcDAF-12 act 5.7
c1ccc2c(-c3nc4ccccc4[nH]3)cccc2c1	none (no result: AHR act)
COc1cccc(NC(=O)CCCOc2cc(=O)n(C)c3ccccc23)c1	none
CNc1nc(Nc2ccc(Br)cc2)nc(N)c1[N+](=O)[O-]	ssDAF-12 act 1.2, AHR act 70.2
COc1ccc(Cl)cc1C(=O)Nc1ccc2nc3n(c(=O)c2c1)CCCC3	none (no result: AHR act)
COc1ccc(CN2CCNC(=O)C2CC(=O)NCC(C)(C)N2CCOCC2)cc1C (configuration not stated)	AHR act 61
COCCCn1cnc2c(c1=O)c1nc3ccccc3nc1n2-c1ccccc1	none
CC1CC1c1ccc(/C=C(\C#N)C(=O)Nc2ccccc2Cl)o1 (configuration not stated)	AHR act 50
O=[N+]([O-])c1c(Nc2ccccc2O)ccc2nonc12	none
Cc1c(NC2=C(Cl)C(=O)N(c3ccccc3Cl)C2=O)c(=O)n(-c2ccccc2)n1C	ssDAF-12 act 0.9
Clc1ccc(SCc2cn3ccsc3n2)cc1	hgDAF12 agonist 11.4
COc1ccc2oc(C(=O)N3CCCc4ccccc43)c(C)c2c1	DAX1 inh-2 4.3
O=C1C(=NO)CCc2ccccc21	ssDAF-12 act 1.3 (no result: AHR act)
Clc1ccc(-c2nnc(N3CCCC3)nn2)cc1	DAX1 inh-1 8.8
CCOc1ccc(OC(=O)c2cccc(S(=O)(=O)N3CCN(C)CC3)c2)cc1	none
Cc1cc(N2CCN(c3ncccn3)CC2)nc2c(C)cccc12	AHR act 72
Cc1cccc(Nc2nc(-c3sc(C)nc3C)cs2)c1	AHR act 70
C#CCN(Cc1ccco1)C(=O)c1cc(COc2cccc3cccnc23)on1	none (no result: AHR act)
CCOC(=O)C1=C[C@@H](C(C)C)N(S(=O)(=O)c2ccc(C)cc2)[C@H]1c1ccc(C(C)C)cc1	none (no result: DAX1 inh-1, AHR act)

From PubChem BioAssay
